# Bioassay records as filed in PubChem BioAssay.
# NPC1 promoter act: NPC1 promoter activation. Huh7 NPC1 promoter luciferase reporter, 24 h. Potency, µM (titrated, usually from 9.22 µM), for inactives: top-dose activation, usual class: activators. 320,000 compounds, 2.4% hits; note: % of control where 0% means no effect; nearly all actives have a fitted effect of over 60% in size
#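 In 1536-well qHTS, Huh7 cells harboring an NPC1 promoter–luciferase construct received compound for 24 h; activation was quantified by luminescence following luciferase reagent addition.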
# Rab9 promoter act: activators of Rab9 promoter. Potency, µM (doses to about 9.22 µM), for the others: top-dose activation, negative = inhibition, usual class: activators. AID 485297. 320,000 compounds, 2.8% hits. Huh7 Rab9 promoter-luciferase reporter, luminescence, 24 h; note: % of control where 0% means no effect; nearly all actives have a fitted effect of over 60% in size
#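 Luminescence from Amplite-detected luciferase (10 minutes, ambient) reports Rab9 promoter activation. Before that, stable Rab9-luciferase Huh7 cells (1500/well, reduced-serum OP-MEM I plus 10% FBS) were exposed to compound for 24 hours at 37C.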
# SMN2 splice up: SMN2 splice variant enhancement; HEK293 SMN2-luciferase splicing reporter, luminescence, 30-36 h; Potency, µM (titrated, usually from 46.1 µM), without a hit: top-dose activity change, positive = activation, hits mostly activators; AID 1458; 210,000 compounds, 2.8% hits; note: % of control where 0% means no effect; nearly all actives have a fitted effect of over 55% in size
#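 qHTS luciferase splicing reporter: luminescence rises when SMN2 exon 7 is included in transfected HEK293 cells. Compound exposure lasted 30-36 h at 37C, with 4.5 mM final sodium butyrate as control, followed by a ONE-Glo read.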
# FLuc counter: firefly luciferase modulation, counter-screen for miR-21 project; purified FLuc, Km substrates, luminescence inhibition; Potency, µM (top dose mostly 57.5 µM), without a hit: top-dose activity change, negative = inhibition, usual class: inhibitors; 360,000 compounds, 6.9% hits;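 note: plate controls were vehicle for no effect and reference inhibitor for full effect; nearly all actives have a fitted effect of over 55% in size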
# Target sequence (P08659 whole entry, looked up): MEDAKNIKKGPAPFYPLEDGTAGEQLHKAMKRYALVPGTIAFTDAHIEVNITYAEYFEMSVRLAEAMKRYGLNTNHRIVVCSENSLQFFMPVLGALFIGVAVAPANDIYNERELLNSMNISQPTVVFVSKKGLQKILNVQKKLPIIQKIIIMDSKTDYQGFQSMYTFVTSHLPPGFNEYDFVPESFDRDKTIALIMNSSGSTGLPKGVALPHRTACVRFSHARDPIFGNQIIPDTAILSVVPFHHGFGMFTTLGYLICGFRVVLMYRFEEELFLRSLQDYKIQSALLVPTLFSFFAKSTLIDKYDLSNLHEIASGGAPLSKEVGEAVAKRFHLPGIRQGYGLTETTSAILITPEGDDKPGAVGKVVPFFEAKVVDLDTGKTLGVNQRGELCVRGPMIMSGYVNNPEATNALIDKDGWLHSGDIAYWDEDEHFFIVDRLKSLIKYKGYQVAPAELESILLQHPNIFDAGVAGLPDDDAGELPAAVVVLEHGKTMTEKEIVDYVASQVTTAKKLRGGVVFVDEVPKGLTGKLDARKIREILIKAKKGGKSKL
#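 Purified P. pyralis luciferase (10nM final) with 10uM D-luciferin and 10uM ATP (Km levels) in 50mM Tris acetate pH 7.5, 10mM Mg acetate, 0.01% Tween-20, 0.05% BSA; qHTS 6-point titration, ~60 µM downward; luminescence read.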
# ELG1 genotox: induces genotoxicity in HEK293T cells with luciferase-tagged ELG1; HEK293T ELG1-luciferase reporter, luminescence, 16 h; Potency, µM (titrated, usually from 46 µM), without a hit: at the top dose activity change, positive = activation, usual class: activators; 330,000 compounds, 1.3% hits; AID 504466; note: % of control where 0% means no effect; nearly all actives have a fitted effect of over 60% in size
#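 Screening used a luciferase reporter fused to human ELG1 in HEK293T cells. Luminescence was read on a CCD plate imager after 16 hr exposure and 30 min ONE-Glo incubation.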
# p53 reactivator: mutant p53 re-activation in reporter cells; H1299 p53-A138V BP100-luciferase reporter, luminescence, 24 h; Potency, µM (doses to about 92.2 µM), inactives show top-dose activity change, positive = activation, most hits filed as activators; 320,000 compounds, 0.063% hits; note: % of control where 0% means no effect; nearly all actives have a fitted effect of over 45% in size
#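 p53-null H1299 cells stably carrying temperature-sensitive p53-A138V and a BP100-luciferase reporter were pinned with compounds (4-point, 1:5 series) and held 24 hrs at 37 deg C. Luminescence was read 10 min after detection reagent.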
# The depositor's hits bear a star; ? = inconclusive; nt = no result shown; [ ] = remark or other dose. Only some compounds are listed: those with a hit (about 7.3% of all), similar ones and a draw of the others. Calls come from the whole dose curve; as a rule, active = well fitted curve in the direction sought with a large enough effect; inconclusive = small, poorly fitted or top-dose-only effect, or another doubt; inactive = no such curve, though single readings can be large; an effect the other way counts as inactive or inconclusive. Potency is the fitted concentration of half-maximal effect.
SMILES,NPC1 promoter act,Rab9 promoter act,SMN2 splice up,FLuc counter,ELG1 genotox,p53 reactivator
Cc1cc(C)n2c(Nc3ccc(C(C)C)cc3)c(-c3ccsc3)nc2n1,nt,nt,1%,11µM*,nt,nt
COc1ccc(-n2cnc3cc(N)ccc32)cc1,26%,20%,14µM*,?,?,?
Cc1nc(NC(=O)c2cccs2)ccc1Br,3.5µM*,3.5µM*,11µM*,6µM*,?,1%
O=c1ccc(/C=C/c2ccccc2)nn1Cc1ccccc1,1%,1%,-17%,-1%,-1%,-5%
Cc1nc2ccc(Oc3ccccc3)cc2s1,15%,12%,nt,17µM*,5%,6%
CC1N(C)c2cc(NC(=O)c3ccco3)ccc2C1(C)C (stereo not drawn),3.2µM*,1µM*,16µM*,9.5µM*,?,?
CC(=O)N(C)c1ccc(N=Nc2c(C)[nH]n(-c3ccccc3)c2=O)cc1,0%,-10%,nt,-15%,-7%,0%
O=C(O)c1cccc(NC(=O)c2ccc3c(c2)C(=O)N(c2ccccc2)C3=O)c1,2%,-2%,nt,0.27µM*,4%,10%
O=C1CN(C(=O)OCc2ccccc2)c2ccccc2N1,?,?,?,?,?,13%
CCOc1c(Br)cc(/C=N\NC(=O)c2ccccc2)cc1OC,-2%,-3%,7%,5.4µM*,-8%,13%
CC(=O)N1CCC(=NNC(=O)c2cc3ccccc3cc2O)CC1,5%,-1%,nt,?,5%,3%
Cc1ccc(NC(=O)C2CCCN(c3ncnc4onc(C)c34)C2)cc1Cl (stereo not drawn),nt,nt,nt,1%,nt,nt
O=C(O)c1cccc(NC(=O)c2cccc(S(=O)(=O)Nc3cccc([N+](=O)[O-])c3)c2)c1,2%,4%,nt,?,0%,nt
Cc1ccc(N=Nc2ccc(O)c(/C=N\NC(=O)c3ccc(N)cc3)c2)cc1C,1.4µM*,2.8µM*,15%,?,?,17%
COc1ccc(/C=C2\SC(=S)N(NC(=O)c3csc4c3CCCC4)C2=O)cc1,-4%,-1%,-17%,-9%,-1%,2%
COC(=O)c1sccc1NC(=O)Nc1ccc(Cl)c(Cl)c1,-2%,-3%,13µM*,?,18%,8%
N#Cc1c(N)nc2c(c1N)CC(CO)O2 (stereo not drawn),-1%,-1%,-5%,4%,1%,4%
C/C(=N\NC(=O)c1cc(C)nc2ccccc12)c1ccco1,-3%,-4%,0%,3%,-1%,-6%
O=C(NCc1ccc2c(c1)CCN2C(=O)c1ccccc1)c1ccco1,nt,nt,nt,-15%,nt,nt
Cc1ccc2c(NC(=O)c3ccc(Br)o3)cccc2n1,0%,-3%,nt,-14%,6%,3%
O=C(O)c1cccc(CSc2nnc(Cc3ccccc3)o2)c1,28%,?,16µM*,19µM*,?,5%
Cc1ccc(/C=C/c2nc3ccccc3n2S(=O)(=O)c2cccc(Cl)c2)cc1,nt,nt,nt,0.67µM*,nt,nt
O=c1c2cc(F)ccc2sn1-c1ccc(F)cc1,17%,30%,nt,?,0%,?
CCOC(=O)c1c(C)[nH]c(C2=NNC(=Nc3ccc(OCC)cc3)SC2)c1C,1%,-7%,-33%,?,-5%,8%
CCOC(=O)c1c(NC(=O)c2cc(-c3ccc(Br)cc3)on2)sc(C)c1C,nt,nt,-8%,-11%,nt,nt
c1ccc(CN2OCC3Cn4c(nc5ccccc54)C32)cc1 (stereo not drawn),-3%,-5%,nt,-1%,3%,2%
CC(C)c1ccc2c(c1)C(c1ccc(N3CCOCC3)cc1)=NNC(c1cccs1)=N2,-1%,3%,27%,?,3%,9%
CN(C)S(=O)(=O)c1cccc(C(=O)Nc2cc(Cl)ccc2O)c1,?,?,-13%,13µM*,-1%,11%
COc1ccc(-c2cn3c(C)c(C(=O)Nc4cccc(C)n4)sc3n2)cc1,0%,2%,?,12µM*,-12%,12%
